Assay outcomes from PubChem BioAssay.
Most compounds without a hit are left out; they make up all but 6.5% or so of the library.
Spn DPM-DC inh – S. pneumoniae DPM-DC inhibitors, primary screen, biochemical, PK/LDH-coupled NADH fluorescence | purified DPM-DC | calls only at 10 µM | 65,000 compounds, 0.49% hits | AID 556, 2006;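 active = the 320 compounds with the highest percent inhibition in the single-dose primary screen, excluding strongly autofluorescent ones, cut at about 32% in these data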;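 also: kinetic rate of NADH fluorescence loss reporting ADP formed by the decarboxylase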
NADH enzymes – inhibitors of PK/LDH coupling enzymes, profiling panel, artefact control, biochemical, MLSMR library. AID 774, 2007. 65,000 compounds, 0.02% hits. coupled PK/LDH NADH assays, four targets. IC50, µM (doses to about 10 µM), for the others: at the top dose inhibition;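 active = single-dose screening hits from any of four coupled enzyme assays that gave an IC50 when retested across doses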;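 also: the DPM-DC format reads NADH fluorescence rather than 340 nm absorbance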
PMK inhibit – S. pneumoniae PMK inhibitors, primary screen, biochemical, mevalonate pathway, pilot trial included; phosphomevalonate kinase (Streptococcus pneumoniae D39); purified PMK, PK/LDH-coupled NADH absorbance 340 nm; inhibition, % at 10 µM; 65,000 compounds, 0.49% hits;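 active = top-ranked compounds by inhibition in the single 10 µM screen, taking a fixed number of the strongest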;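 also: 0% = full reaction with DMSO carrier and 100% = background rate without enzyme reaction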
Spn MK inh – S. pneumoniae MK inhibitors, primary screen, biochemical, PK/LDH-coupled NADH absorbance; mevalonate kinase [Streptococcus pneumoniae D39]; purified MK, PK/LDH-coupled NADH absorbance 340 nm; inhibition, % at 10 µM; 65,000 compounds, 0.48% hits; AID 555, 2006;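 active = ranked among the strongest by inhibition in the single 10 µM screen, a fixed top-ranked set picked for dose follow-up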
Abs 340nm – compound light absorbance at 340 nm, profiling panel, artefact control, biochemical, MLSMR library, data from PS, PMK, MK assays | compound absorbance at 340 nm, fold over control | fold change at 10 µM | 65,000 tested, under 10 active | AID 708, 2007;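 active = at 10 µM dose, initial 340 nm absorbance at least 2 fold that of control wells; inactive = change under 2 fold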;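 also: initial absorbance extrapolated from kinetic A340 decline of NADH oxidation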
Fluor 339 460 – intrinsic fluorescence of library compounds, ex339/em460 – biochemical, MLSMR library, data from DPM-DC assay, artefact control, profiling panel. compound autofluorescence, ex339/em460 nm, NADH buffer; active compounds read high; 1 = no-compound wells, NADH background. fluorescence fold increase at 10 µM. 65,000 compounds, 5.5% hits. AID 709, 2007;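 active = at 10 µM, mean starting fluorescence two-fold or more over control wells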;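 also: signal is the first read of a kinetic run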
Starred values were filed as active, the others as inactive; i = inactive; . = not tested or not shown; + = active, no number.

SMILES	Spn DPM-DC inh	NADH enzymes	PMK inhibit	Spn MK inh	Abs 340nm	Fluor 339 460
Cc1nn(-c2ccccc2)c2nc(N)c(C#N)c(-c3ccc(F)cc3)c12	.	9%	6	11	1	3.8*
COc1ccccc1N1CC(C(=O)OC(C)C(=O)N2CCCc3ccccc32)CC1=O (stereo not drawn)	i	6%	14	4	0.99	1.1
CC(=O)n1c2ccccc2c2c1c1ccccc1n2C	.	7%	12	2	1.1	2.1*
Cc1ccc2[nH]c(=O)c3cc(C(=O)N(C)Cc4ccco4)sc3c2c1	.	3%	6	0	1.1	2.2*
O=c1c[n+]([O-])c2ccccc2n1OCc1ccccn1	i	1%	0	0	1	1.2
Cc1ccccc1Cn1c(=N)n(CC(=O)c2ccco2)c2ccccc21	i	3%	5	3	1	1.1
FC(F)(F)c1cc(-c2ccco2)nc(-n2nnc3ccccc32)n1	+	11%	11	5	1	2.4*
O=C1CC2CS(=O)(=O)CC2N1C1CCCCC1 (stereo not drawn)	i	0%	0	0	1	1.1
CCOC(=O)c1[nH]c2cc(OC)c(OC)cc2c1NC(=O)CN(C)C1CCCCC1	.	13%	14	11	1.1	3.7*
Cn1c(/C(C#N)=C(\O)c2ccc(S(=O)(=O)N3CCCCC3)cc2)nc2ccccc21	i	3%	10	0	1.1	1
CCSc1nc2c(c(=O)[nH]c(=O)n2C)n1CC(O)COc1ccccc1C (stereo not drawn)	i	2%	0	7	1	1.1
COc1cc(S(=O)(=O)N2CCCC3(CCCCC3)C2)ccc1-n1cnnn1	i	3%	0	6	1	2.8*
Cn1c(C(=O)N2CCc3ccccc32)cc2c(=O)n3ccccc3nc21	i	0%	0	0	1.1	1.9
c1ccc(Cn2c(SCc3cn4cccnc4n3)nnc2-c2ccco2)cc1	i	10%	14	6	1	2.2*
CCNc1cc2oc(=O)c(CN3CCOCC3)c(C)c2cc1C	.	7%	13	0	1.1	2.2*
CCN(CC)c1ccc(-c2nn3c(-c4n[nH]c5c4CCC5)nnc3s2)cc1	i	14%	9	3	1.1	2.9*
Cc1oc2cc(OCC(=O)O)ccc2c(=O)c1Oc1ccccc1	i	2%	0	5	1.1	1.3
COc1cc(OC)c(-c2nn3c(-c4cccnc4)nnc3s2)cc1OC	.	10%	10	9	1.1	3.9*
CCCCCC(=O)Nc1cc(N(C)C)nc2ccccc12	.	2%	4	0	1.1	2.2*
O=C(c1ccc(Br)s1)N1CCN(Cc2ccc3c(c2)OCO3)CC1	i	6%	7	10	1	1.1
CCCCN(C)Cc1c(C)[nH]c2ccc(OCC)cc2c1=O	.	1%	0	2	1.1	2.1*
Cc1cc(Nc2ccc(Cl)cc2)n2nnnc2n1	i	5%	15	0	1	1.1
COc1ccc(C2=NOC(C(=O)NCCCN3CCOCC3)C2)cc1 (stereo not drawn)	i	2%	3	0	0.99	1.1
COc1cc(CN2CCN(c3cccc(C)c3C)CC2)cc(Br)c1O	i	11%	5	29	1.1	1.1
c1cc2c3c(cccc3c1)NC1(CCCCCC1)N2	.	9%	7	11	1.1	3.8*
COc1cc(CNCc2ccc(OC)c(OC)c2OC)cc(OC)c1	i	17%	0	51*	1.1	1.1
COCCCNc1oc(-c2ccccc2OC)nc1C#N	.	14%	14	13	1.1	3.9*
COc1cc(C)c(S(=O)(=O)Nc2ccc(CC(=O)O)cc2)cc1C	i	6%	12	5	0.97	1
COc1ccc(N2CCN(CCNS(=O)(=O)c3cccc4nsnc34)CC2)cc1	+	10%	33*	30	1	1.1
